Experimental findings from PubChem BioAssay are described below.

The target in test [1] is Sentrin-specific protease 8 (Homo sapiens) (UniProt Q96LD8). Briefly: SENP8 protease inhibitors, retest, confirmation, biochemical, luminescence, single concentration (AID 488912;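 active = mean inhibition across replicates above about 50%, limit read from the data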). Particulars: Recombinant SENP8, Z-RLRGG-aminoluciferin luminescence, 60 min; at 12.5 µM; active compounds read high.
Test [2] addresses Sentrin-specific protease 6 (Homo sapiens) (UniProt Q9GZR1). Briefly: SENP6 protease inhibitors, confirmation, biochemical, luminescence, single concentration (AID 488915). Particulars: recombinant SENP6, Z-RLRGG-aminoluciferin luminescence; at 12.5 µM; active compounds read high.
Test [3] addresses Sentrin-specific protease 7 (Homo sapiens) (UniProt Q9BQF6). Put plainly: SENP7 protease inhibitors, retest, confirmation, biochemical, luminescence, single concentration (AID 488917). Particulars: recombinant SENP7, Z-RLRGG-aminoluciferin luminescence, 40 min; at 12.5 µM; active compounds read high.
The next test concerns the target Caspase-3 (Homo sapiens) (UniProt P42574). Put plainly: caspase-3 protease inhibitors, confirmation, selectivity assay for SENP inhibitor project, biochemical, single concentration (AID 488918;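 active = mean inhibition above about 50%, limit read from the data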;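 note: plate controls were enzyme with DMSO for no effect and wells without caspase-3 for full effect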). Particulars: purified caspase-3, Z-DEVD-aminoluciferin luminescence, 60 min; at 12.5 µM; active compounds read high.
Test [4] is described as follows: luciferase luminescence interference by compounds, confirmation, artefact control for SENP inhibitor project, biochemical, single concentration, SENP8 reaction pre-completed (AID 488919;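 active = mean inhibition above about 50% when retested at one dose, limit read from the data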;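 note: plate controls were DMSO wells with completed reaction for no effect and substrate without enzyme for full effect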). Particulars: Pre-incubated SENP8/Z-RLRGG-aminoluciferin, at 12.5 µM, active compounds read high.

The other results are listed elsewhere or left out. Unmarked numbers belong to inactive results. The source made the active and inactive calls.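 Rule for the calls, unless noted: active = mean inhibition above about 50% in the one-dose retest (limit read from the data); inactive = the rest.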

Sequence of Sentrin-specific protease 6 (Homo sapiens) (Q9GZR1 628-1112 limits assumed): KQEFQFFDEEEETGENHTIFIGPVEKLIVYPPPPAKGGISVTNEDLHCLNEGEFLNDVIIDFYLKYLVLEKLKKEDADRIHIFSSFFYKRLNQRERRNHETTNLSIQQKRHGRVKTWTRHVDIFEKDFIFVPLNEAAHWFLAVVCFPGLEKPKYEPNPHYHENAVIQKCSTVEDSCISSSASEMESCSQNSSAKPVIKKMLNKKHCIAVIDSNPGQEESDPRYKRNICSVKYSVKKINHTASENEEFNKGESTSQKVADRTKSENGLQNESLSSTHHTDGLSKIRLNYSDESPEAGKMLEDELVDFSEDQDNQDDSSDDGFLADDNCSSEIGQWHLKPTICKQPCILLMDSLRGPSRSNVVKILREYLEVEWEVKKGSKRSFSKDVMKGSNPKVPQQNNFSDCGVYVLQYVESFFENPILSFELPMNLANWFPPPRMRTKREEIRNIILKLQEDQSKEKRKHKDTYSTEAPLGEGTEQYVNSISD
Sequence of Sentrin-specific protease 7 (Homo sapiens) (Q9BQF6 706-1050 limits assumed): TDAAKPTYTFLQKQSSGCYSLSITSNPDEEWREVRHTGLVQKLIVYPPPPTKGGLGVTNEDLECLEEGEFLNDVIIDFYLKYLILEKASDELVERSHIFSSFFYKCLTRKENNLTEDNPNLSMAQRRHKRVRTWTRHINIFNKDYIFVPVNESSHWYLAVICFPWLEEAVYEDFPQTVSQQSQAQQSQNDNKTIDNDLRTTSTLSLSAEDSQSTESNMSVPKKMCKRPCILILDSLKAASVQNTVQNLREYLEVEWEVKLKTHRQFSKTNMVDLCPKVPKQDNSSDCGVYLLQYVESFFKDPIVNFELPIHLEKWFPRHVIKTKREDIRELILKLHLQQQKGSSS
Sequence of Sentrin-specific protease 8 (Homo sapiens) (Q96LD8 whole entry, looked up): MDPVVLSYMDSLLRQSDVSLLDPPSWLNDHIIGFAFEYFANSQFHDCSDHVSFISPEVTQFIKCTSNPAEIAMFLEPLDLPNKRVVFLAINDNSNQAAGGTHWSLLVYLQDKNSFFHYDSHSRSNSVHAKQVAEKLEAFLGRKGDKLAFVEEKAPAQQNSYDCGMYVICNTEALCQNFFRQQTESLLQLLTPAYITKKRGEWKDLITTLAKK
Sequence of Caspase-3 (Homo sapiens) (P42574 28-227 limits assumed): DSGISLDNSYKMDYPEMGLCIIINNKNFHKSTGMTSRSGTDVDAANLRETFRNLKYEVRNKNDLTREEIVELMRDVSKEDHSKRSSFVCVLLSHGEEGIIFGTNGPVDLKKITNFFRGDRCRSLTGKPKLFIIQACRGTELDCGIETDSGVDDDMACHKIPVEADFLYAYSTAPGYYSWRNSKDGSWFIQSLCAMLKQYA

One may read the inhibition as the drop in the measured response relative to a control, in per cent. For `CSc1ccccc1NC(=O)c1cc(C2CC2)on1`, the inhibition in test [1] was 34.7%; in test [2], 28.3%; in test [3] it was 62.8% (active); with Caspase-3 (Homo sapiens), 41.1%; in test [4] it was 40%.

For `O=C(Nc1ccccc1)c1ccc2c(c1)OCO2`, the inhibition in test [1] is 10.6%; in test [2], 74.3% (active); in test [3] it was 93.9% (active); with Caspase-3 (Homo sapiens) it was 88.9% (active); in test [4] it was 54.8% (active).

For the molecule `CN(CC(=O)Nc1ccc(Cl)cc1)C(=O)CNC(=O)c1ccc2ccccc2c1`, the inhibition was 15.1% in test [1]; 12.3% in test [2]; 66.3% (active) in test [3]; 21.6% in the test with Caspase-3 (Homo sapiens); 1.1% in test [4].

Take `O=C(OCC(=O)N1CCN(c2ccccc2)CC1)c1ccc([N+](=O)[O-])s1`: the inhibition is 64.2% (active) in test [1]; 80.9% (active) in test [2]; 25.4% in test [3]; 8.3% in the test with Caspase-3 (Homo sapiens); -3.3% in test [4].

Take `Cc1nn2cc(-c3ccc(Cl)cc3)cnc2c1Br`: the inhibition in test [1] is 17.8%; in test [2] it was 15.7%; in test [3], 30.8%; in the test with Caspase-3 (Homo sapiens), 28.5%; in test [4], 9%.

As for `O=C(c1cnn2ccccc12)N1CCc2ccccc21`, the inhibition in test [1] is 36.7%; in test [2], 39.6%; in test [3] it was 78.5% (active); in the test with Caspase-3 (Homo sapiens) it was 74% (active); in test [4], 61.4% (active).

In the case of `Oc1ccccc1-c1cc(-c2ccc(Cl)cc2)n[nH]1`, the inhibition was 93.9% (active) in test [1]; 94.4% (active) in test [2]; 99.9% (active) in test [3]; 68.9% (active) with Caspase-3 (Homo sapiens); 75.2% (active) in test [4].

As for `COc1ccccc1OCc1nc2ccccc2s1`, the inhibition was 96.7% (active) in test [1]; 97.3% (active) in test [2]; 102% (active) in test [3]; 96% (active) with Caspase-3 (Homo sapiens); 95.3% (active) in test [4].

On to `COc1ccc(CNC(=O)COc2ccccc2C(=O)c2cnn(-c3ccccc3)c2)cc1OC`, for which the inhibition is 77.7% (active) in test [1]; 76.1% (active) in test [2]; 89.2% (active) in test [3]; 61.9% (active) with Caspase-3 (Homo sapiens); 65.5% (active) in test [4].

For the molecule `CCCc1cc(=O)oc2c(C)c(OCC(=O)Nc3ccccn3)ccc12`, the inhibition in test [1] was 18.2%; in test [2], 14.4%; in test [3] it was 23.3%; in the test with Caspase-3 (Homo sapiens) it was 39.2%; in test [4] it was 11.8%.

Consider `Cc1ccc(O)c(CNc2nc3ccccc3n2C)c1`, for which the inhibition is -5% in test [1]; -7.9% in test [2]; 7.6% in test [3]; 8.9% in the test with Caspase-3 (Homo sapiens); -0.5% in test [4].

As to `COc1ccc2occ(C(=O)c3ccc(N=C(C)N(C)C)cc3)c2c1`, the inhibition is 44.8% in test [1]; 42.5% in test [2]; 73% (active) in test [3]; 65.7% (active) in the test with Caspase-3 (Homo sapiens); 51.3% (active) in test [4].
